Test results reported in ChEMBL document CHEMBL3988442, “University of Dundee, Small-Polar-MMV Screening Library” (2021).
Screen size: about 48,000 compounds; about 13,000 (27%) showed an effect of 50% or more. Some of the results follow.

tested on: Wolbachia pipientis; experiment: Anti-Wolbachia Cell-Based Screen; type: functional; set-up: scale not given: in the data most compounds retested in dose-response had high values; conditions: 5 µM

SMILES	Percent Effect [%]
CN1CCCC2(CCN(C(=O)Cc3cc4c(cc3Cl)OCCO4)C2)C1=O (stereo not drawn)	-11.77
Cn1nc(C#N)c2c1CN(C(=O)c1ccnnc1)CCC2	-0.2276
Cc1ccc(NCc2cnc3n2CCN(c2ncccn2)CC3)nn1	97.55
CC(C)n1nccc1NC(=O)NCCc1nc2ccc(F)cc2n1C	-24.15
CCC(C)(C)NC(=O)Nc1nnc(-c2ccccn2)s1	-10.26
CNc1cccc(C2CN(C(=O)CNS(C)(=O)=O)CCO2)n1 (stereo not drawn)	125.9
Cc1nc(N2CCN(C(=O)c3ccccc3)CC2)c2cnn(C)c2n1	113.9
OC(CNCCn1cccn1)c1ccc(F)c(F)c1 (stereo not drawn)	-2.779
Cn1cccc1C(=O)NCc1cn2c(n1)CN(c1ncccn1)CC2	-46.58
CN(CC1CN(CCn2cc(C#N)cn2)CCO1)c1cccnn1 (stereo not drawn)	-17.7
COc1ccc(S(=O)(=O)NC(=O)c2c(C)noc2C(C)C)cc1OC	2.156
O=C1CC(c2cccc(O)c2)c2c(c(C(=O)O)cn2-c2ccccc2)N1 (stereo not drawn)	2.755
CC(=O)NC1CCN(C(=O)Nc2ccc(SC(F)F)cc2)CC1	1.325
COCCCn1ccc(NCc2cnc(C(C)(C)C)s2)n1	1.35
CC(C)c1nc2n(n1)CC(NCc1nnc(-c3ccco3)o1)CC2 (stereo not drawn)	-6.468
COc1ccc2c(c1)OCC(Cc1ccc(CN)cn1)C2 (stereo not drawn)	-20.89
CC(C)OCCCN(Cc1cnn(C)c1)Cc1ccccn1.O=C(O)CC(O)(CC(=O)O)C(=O)O	84.46
CN(C)S(=O)(=O)N1CCC[C@]2(C[C@@H](Oc3ccccn3)CO2)C1.O=C(O)C(F)(F)F	-2.011
CN(C)C(=O)CO[C@H]1CN(Cc2ccoc2)[C@@H]2COC[C@H]12.O=C(O)C(F)(F)F	107.9
CN(Cc1ccc2c(c1)OCO2)C(=O)c1ccc(=O)n(C)c1	-0.4136
CCCN1CCc2nc(SCc3c(C)cc(C)cc3C)[nH]c(=O)c2C1	4.96
Cc1c(C(=O)NCC(F)(F)F)nnn1-c1ccccc1Cl	-14.83
N#CCCN(CC(=O)Nc1ccc(Br)cc1Cl)Cc1cccnc1	-15.5
COC(=O)c1sccc1S(=O)(=O)N1CCc2c(ncnc2N(C)C)C1	-35.5
C[S+]([O-])CCCNCc1cc(F)ccc1Br (stereo not drawn)	11.95
COCCC1(CO)CCCN(Cc2ccc(F)c(C)c2)C1 (stereo not drawn)	-0.7036

SMILES	Percent Effect [%]
COc1cccc(OCC2CCCN(C(=O)c3cc(C)n[nH]3)C2)c1 (stereo not drawn)	-67.83
CC(C)(C)n1ncc(NCc2ccccc2)c(Cl)c1=O	-16.67
CS(=O)(=O)c1ccc(NCc2ccc(F)cc2)cn1	-13.54
CC(C)CCN1CCC2(CC1)CN(C(=O)c1cnccn1)CCO2.O=C(O)C(F)(F)F	-8.642
NC(=O)c1ccc(CNCC2CCN(CCO)CC2)cc1	2.18
Cc1cc(N2CCC(O)(CN(C)C(=O)CCCN)C2)c2cnccc2n1 (stereo not drawn)	106
Cc1nn(-c2ccc(F)cc2)c2[nH]nc(N)c12	1.976
CC(=O)N1CCCCC1c1nc(C)cc(-c2ccccc2C(=O)O)n1 (stereo not drawn)	100.6
CN(C)C(=O)CCC1CCCN(Cc2cccc(-c3ccccn3)c2)C1 (stereo not drawn)	9.493
Cc1ccc(C(=O)Nc2cc(F)ccc2OCC2CCCO2)cn1 (stereo not drawn)	-10.64
N#Cc1ccc(CNC(=O)C2=NN(c3ccccc3)C(=O)CN2)cc1	-19.54
Cc1ccc(Cl)cc1NS(=O)(=O)c1cc(C(N)=O)n(C)c1	-91.07
CCn1ncnc1C1CC(=O)NCc2nc(N)sc21 (stereo not drawn)	74.2
O=C1CCCN1CCc1nc(-c2ccsc2)no1	3.312
CC(Cn1cccn1)NC(=O)Nc1ccc(N(C)C)nc1 (stereo not drawn)	1.644
COCCNC(=O)Cn1c(C)cc2nc(SC)n(CC(C)C)c(=O)c21	0.09267
Cc1c(C(C)NC2CCOCC2)cnn1-c1ccc(F)cc1F (stereo not drawn)	-3.497
O=C(NCCc1cccnc1)NCCc1cccs1	-0.2291
CCN1CCN(Cc2c(C3CCCC3)[nH]c3ncccc23)CC1	101.4
CC(=O)N1CCN([C@@H]2CC[C@@H](NC(=O)c3cc(C)cs3)[C@H]2O)CC1	116.4
COc1ccccc1CN(Cc1nc(C)no1)C1CC1	102.6
CN(C(=O)NCCCN1CCCC1)C1CCN(c2ccccc2)C1=O (stereo not drawn)	-8.204
Cn1nc2c(c1NC(=O)c1cccs1)CCC2	116
CC(C)OCCCN1CCCC(c2nc3ccccc3n2C(C)C)C1 (stereo not drawn)	-14.63
Cc1cc(N(C)Cc2ncc(-c3ccccc3C(=O)O)s2)ncn1	81.06
Cc1ccccc1CCC1CCCN(Cc2c(C)[nH]c(=O)[nH]c2=O)C1 (stereo not drawn)	11.3

SMILES	Percent Effect [%]
COc1cc(C(=O)NC2COc3ccccc3C2)ccc1OCC(N)=O (stereo not drawn)	16.72
CN1CC(C(=O)N2CCN(c3cccc(Cl)c3)C(=O)C2)NC1=O (stereo not drawn)	98.1
CNc1nc(CNC(=O)Nc2cccc(F)c2C)cs1	-1.885
CC(=O)NCCNC(=O)C1(Oc2cccnc2C)CCNCC1	-9.586
COc1ccc(C(C)N2CCC(CNC(C)=O)CC2)cc1Cl (stereo not drawn)	4.452
COc1ccc(OC)c(CN(C)c2ncc(S(N)(=O)=O)s2)c1	-0.04358
CC(C)n1ncc2c1NC(=O)C(C#N)C21CCCCC1 (stereo not drawn)	14.23
CN1CCC(Cc2nc(-c3ccnn3C)n(Cc3ccccc3)n2)CC1	-2.907
Cc1ccccc1CN1CCNC(=O)C1CC(=O)NCC1CCCCC1 (stereo not drawn)	13.06
Cn1cc(CN(CC2(O)CNCCOC2)C2CCCCC2)cn1 (stereo not drawn)	106.6
Cc1nc(CN2CCC3(CCCN(Cc4ccncc4)C3)C2=O)cs1.O=C(O)C(F)(F)F.O=C(O)C(F)(F)F.O=C(O)C(F)(F)F (stereo not drawn)	97.27
CN(C)C(=O)N1C[C@@H](C(=O)NCc2ccco2)C[C@H]2OCC[C@H]21	111.8
Cc1ccc(NC(=O)[C@@H]2C[C@H](C(=O)O)CN(Cc3sccc3C)C2)cn1	101.2
Cc1ccc(O)c(C(=O)N2CCCC2c2nncn2CC(C)C)c1 (stereo not drawn)	-6.935
CN(C)CCOCc1nnc2n1CCN(Cc1ccco1)CC2.O=C(O)C(F)(F)F.O=C(O)C(F)(F)F	99.11
O=C(c1cscn1)N1C[C@H](OCc2cccnc2)[C@H]2COC[C@H]21	102.7
CCc1nccn1CC(=O)N1C[C@H]2CC[C@@H]1CN(S(=O)(=O)N(C)C)C2	-7.287
COCc1n[nH]c2c1CN(Cc1cccs1)C2.O=C(O)C(F)(F)F	1.549
CCOC(=O)CCNC(=O)N1CCN(c2nc3ccccc3n2C)CC1	-6.682
Cc1nnc(CN2CCCC2c2ccc3c(c2)OCCCO3)n1C (stereo not drawn)	-16.28
c1cnc(N2CCc3onc(CN4CCOCC4)c3C2)cn1	102
CC(C)CNC(=O)N1CCC2(CCCO2)C1 (stereo not drawn)	14.05
Cc1nc(C2CCN(C(=O)c3cscn3)CC2)c2sccn12	123.8
Cc1ccc(F)cc1-c1ccc(N)nc1	-13.87
CCc1cnc(C)nc1N1CCN(Cc2ccc(-c3cc[nH]n3)o2)CC1	-14.59
COc1ccc(N2CCN(C(=O)Cn3nccc3C)CC2(C)C)cc1	3.492

SMILES	Percent Effect [%]
CC(C)c1nc(N2CC[C@@H](N(C)CCc3ccccn3)[C@H](O)C2)no1	-7.34
COc1cnc(N2C[C@@H](CN3CCOCC3)C[C@H](CO)C2)nc1	15.13
CCOCCn1nc(C)cc1C(=O)N1CCOCC(CO)C1 (stereo not drawn)	-4.092
Cc1cccc(CN2CCCC3(CCN(c4cccnc4)C3=O)C2)n1 (stereo not drawn)	-4.562
O=C(CC1CCc2ccccc21)NCCSc1cnn[nH]1 (stereo not drawn)	-1.678
CNC(=O)c1ccc(C2CN(C(=O)COC)CCO2)nc1 (stereo not drawn)	-5.036
Cc1cc(NC(=O)CCN2CCn3c(C)nnc3C2)no1	-12.27
CCOc1ccnc(N2CCN(Cc3ncccc3C)CC2)n1	-12.42
CCCC(C)NCc1cnc(-c2cccc(C)c2)nc1 (stereo not drawn)	4.812
CCn1cc(CN2CCCN(C(=O)C3(C)CCOCC3)CC2)cn1	8.44
Cc1nc(CO[C@H]2CN(C(=O)c3cccnc3)[C@@H]3COC[C@H]23)cs1	-38.06
CN(C)c1cc(C(=O)Nc2ccccc2C(=O)NC(C)(C)C)ccn1	0.03536
Cc1c(CNC(=O)Nc2cccc3c2CCN3C)cnn1C	-8.63
OCCN1CCc2[nH]nc(C(c3ccccc3)c3ccccc3)c2C1	13.32
O=S(=O)(N(Cc1ccccn1)C1CC1)N1CCCC1c1ccco1 (stereo not drawn)	17.98
CCCc1nc(C)c(C(=O)NCCN2CCCCC2)s1	125.3
N#Cc1ccc(NCCCOCC2CCCO2)c(F)c1 (stereo not drawn)	-11.95
CCN1C(=O)CCC12CCCN(Cc1ccc(F)cc1)CC2.O=C(O)C(F)(F)F (stereo not drawn)	86.81
CCc1cc(C(=O)N2CCCC2c2nc(C)c(F)c(O)n2)on1 (stereo not drawn)	-4.896
CC(NCC1CCN(CCO)CC1)c1ccc(C(F)(F)F)cc1 (stereo not drawn)	4.315
CS(=O)(=O)N1C[C@H](C(=O)Nc2cnccn2)C[C@H]2OCC[C@H]21	-3.249
CCN(Cc1cccc(NC(=O)COCCOC)c1)C(C)=O	-8.699
O=C(NC1CCCC1)c1cc2c(s1)CCN2C(=O)c1ccccc1	94.77
CC(=O)NCC(=O)N1CCN(Cc2ccncc2)c2ncccc2C1	-10.24
Cc1nc(C)n(CCCNc2ncnc3onc(C)c23)n1	1.931
